Assay [1] in a line: antimalarial activity against Dd2 strain (AID 2302;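 active = growth inhibition above 50% at the single 2 µM test dose, taken to imply half-maximal potency below 2 µM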;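 note: 0% = DMSO untreated growth and 100% = chloroquine plus artemisinin killed control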). The conditions noted are these: P. falciparum Dd2 in RBCs, LDH growth readout, 72 h; at 2 µM; hits give high values.
A short description of assay [2]: human hepatoma cell viability loss – ATP luminescence, cytotoxicity control for P. falciparum antimalarial project, primary screen (AID 2303;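 active = inhibition above 50%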;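 note: 0% = DMSO wells and 100% = digitonin-killed cells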). As to conditions: HepG2 viability, 24-48 h, at 10 µM, hits give high values.
The target of assay [3] is L-lactate dehydrogenase (Plasmodium falciparum (isolate CDC / Honduras)) (UniProt Q27743). Kind of assay: PfLDH activity inhibition – cell lysate, 3D7 strain, counter-screen for P. falciparum growth inhibition project (AID 2304).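 Note: 0% = vehicle and 100% = reference inhibitor.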 The conditions noted are these: P. falciparum 3D7 crude extract, LDH APAD/NBT absorbance; at 2 µM; hits give high values. Background: The purpose of a counterscreen is to sort out artefacts and off-target activity.

Assay [4] is described as follows: inhibition of 3D7 malaria parasite growth – strain 3D7 (AID 2306).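 Note: 0% = DMSO wells and 100% = chloroquine plus artemisinin control wells.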 As to conditions: P. falciparum 3D7 erythrocytic growth, LDH absorbance, 72 h; at 2 µM; hits give high values.
Assay [5] deals with Calcium-dependent protein kinase 1 (Plasmodium falciparum (isolate 3D7)) (UniProt P62344). Nature of the assay: PfCDPK1 kinase inhibitors, biochemical, TCAMS library (AID 1159585; cut-off not given, nearly all actives have IC50 up to about 0.98 µM;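 note: inhibitors leave more ATP so luminescence rises with inhibition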). As to conditions: recombinant PfCDPK1, Kinase-Glo ATP depletion luminescence. A general note: Kinase-Glo reads ATP consumption through a luciferase reaction.
Assay [6] concerns the target Plasmodium falciparum protein kinase 6 (PK6, PF3D7_1337100) (UniProt Q8IDW1). Kind of assay: PfPK6 kinase inhibitors, biochemical, TCAMS library (AID 1159586). The conditions noted are these: recombinant PfPK6, Kinase-Glo ATP depletion luminescence.
Assay [7] deals with Protein kinase 7 (PK7), Plasmodium falciparum 3D7 (PF3D7_0213400) (UniProt Q7YTF7). Nature of the assay: inhibition of Plasmodium PK7 catalytic activity – biochemical, TCAMS antimalarial set, Kinase-Glo luminescence (AID 1159587). As to conditions: recombinant PfPK7, Kinase-Glo ATP depletion luminescence.
Assay [8] deals with Calcium-dependent protein kinase 4 (Plasmodium falciparum (isolate 3D7)) (UniProt Q8IBS5). Kind of assay: PfCDPK4 kinase inhibitors, biochemical, TCAMS library (AID 1159588; cut-off not given, nearly all actives have IC50 up to about 0.91 µM). The conditions noted are these: recombinant PfCDPK4, Kinase-Glo ATP depletion luminescence.

Unmarked numbers belong to inactive results. For some of these results: Entries with a potency or affinity are not part of this list. Calls of active or inactive are those of the source. Unless noted, the rule behind the calls is not given here.

Sequence of Plasmodium falciparum protein kinase 6 (PK6, PF3D7_1337100) (Q8IDW1 1-305): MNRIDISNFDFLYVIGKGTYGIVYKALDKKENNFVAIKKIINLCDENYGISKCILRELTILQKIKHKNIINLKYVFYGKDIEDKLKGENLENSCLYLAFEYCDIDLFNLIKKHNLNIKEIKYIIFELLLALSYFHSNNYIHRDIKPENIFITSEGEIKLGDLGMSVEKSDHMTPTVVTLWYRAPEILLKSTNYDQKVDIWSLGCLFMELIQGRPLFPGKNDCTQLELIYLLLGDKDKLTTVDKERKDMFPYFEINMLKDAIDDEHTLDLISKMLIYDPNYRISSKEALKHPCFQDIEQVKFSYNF
Sequence of L-lactate dehydrogenase (Plasmodium falciparum (isolate CDC / Honduras)) (Q27743 whole entry, looked up): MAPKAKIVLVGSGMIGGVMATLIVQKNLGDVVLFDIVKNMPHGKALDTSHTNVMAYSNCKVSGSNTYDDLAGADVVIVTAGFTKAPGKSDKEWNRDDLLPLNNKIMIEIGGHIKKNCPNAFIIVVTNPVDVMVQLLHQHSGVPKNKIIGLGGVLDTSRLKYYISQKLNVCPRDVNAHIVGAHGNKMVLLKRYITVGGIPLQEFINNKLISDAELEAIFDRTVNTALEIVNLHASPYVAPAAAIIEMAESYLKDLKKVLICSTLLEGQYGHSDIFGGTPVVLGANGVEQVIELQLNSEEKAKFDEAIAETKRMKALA
Sequence of Calcium-dependent protein kinase 4 (Plasmodium falciparum (isolate 3D7)) (Q8IBS5 whole entry, looked up): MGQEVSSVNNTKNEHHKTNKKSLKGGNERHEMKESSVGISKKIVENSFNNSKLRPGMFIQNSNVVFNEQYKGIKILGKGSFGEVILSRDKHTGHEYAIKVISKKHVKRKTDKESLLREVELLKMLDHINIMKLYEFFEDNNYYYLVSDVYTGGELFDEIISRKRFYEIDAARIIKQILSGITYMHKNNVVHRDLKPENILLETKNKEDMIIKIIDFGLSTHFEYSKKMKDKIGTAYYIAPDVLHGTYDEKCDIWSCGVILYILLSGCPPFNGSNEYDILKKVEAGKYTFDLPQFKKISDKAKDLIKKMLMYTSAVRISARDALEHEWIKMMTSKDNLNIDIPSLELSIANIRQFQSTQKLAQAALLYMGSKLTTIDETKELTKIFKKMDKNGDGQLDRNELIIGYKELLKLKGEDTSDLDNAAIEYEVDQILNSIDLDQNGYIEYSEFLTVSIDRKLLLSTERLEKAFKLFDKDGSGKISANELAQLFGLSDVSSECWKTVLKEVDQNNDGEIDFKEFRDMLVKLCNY
Sequence of Calcium-dependent protein kinase 1 (Plasmodium falciparum (isolate 3D7)) (P62344 whole entry, looked up): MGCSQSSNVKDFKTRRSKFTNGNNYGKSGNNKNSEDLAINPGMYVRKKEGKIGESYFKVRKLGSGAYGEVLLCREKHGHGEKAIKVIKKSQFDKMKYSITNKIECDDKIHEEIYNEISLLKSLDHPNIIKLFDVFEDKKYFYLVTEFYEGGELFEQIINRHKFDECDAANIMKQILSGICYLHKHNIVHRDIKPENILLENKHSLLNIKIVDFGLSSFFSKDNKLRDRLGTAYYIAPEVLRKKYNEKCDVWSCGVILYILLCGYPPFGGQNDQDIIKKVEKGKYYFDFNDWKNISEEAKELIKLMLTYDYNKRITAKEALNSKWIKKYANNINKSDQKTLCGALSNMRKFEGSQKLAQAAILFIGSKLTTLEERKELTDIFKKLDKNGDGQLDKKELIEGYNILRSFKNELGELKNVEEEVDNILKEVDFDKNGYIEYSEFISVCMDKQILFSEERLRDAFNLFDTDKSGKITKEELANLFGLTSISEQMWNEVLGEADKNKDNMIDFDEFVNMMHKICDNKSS
Sequence of Protein kinase 7 (PK7), Plasmodium falciparum 3D7 (PF3D7_0213400) (Q7YTF7 1-343): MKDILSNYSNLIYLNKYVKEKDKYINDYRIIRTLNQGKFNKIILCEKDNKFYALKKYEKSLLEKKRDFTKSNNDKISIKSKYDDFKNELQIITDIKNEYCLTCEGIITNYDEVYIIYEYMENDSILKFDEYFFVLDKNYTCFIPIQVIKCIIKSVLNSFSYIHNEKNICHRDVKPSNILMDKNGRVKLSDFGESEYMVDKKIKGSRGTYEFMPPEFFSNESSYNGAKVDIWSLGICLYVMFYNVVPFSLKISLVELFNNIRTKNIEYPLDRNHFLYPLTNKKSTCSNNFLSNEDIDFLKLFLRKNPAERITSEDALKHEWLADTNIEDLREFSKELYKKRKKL

With `Cc1cccc2[nH]c(-c3cccc(-c4cccc(C(=O)N5CCCCC5CN5CCC(O)C5)c4)c3)nc12` (stereo not given), the growth inhibition in assay [1] is 71% (active); in assay [4], 89% (active). Besides, the values for the inhibition in assay [2] and in assay [3] were 19% and -5%, respectively. For the same compound, the outcome in assay [5], in assay [6], in assay [7] and in assay [8] was inactive.

On to `CC(=O)c1c(CC(=O)O)c2ccccc2n1O`, for which the figures for the growth inhibition in assay [1] and in assay [4] were -1% and 98% (active), respectively. The results for the inhibition in assay [2] and in assay [3] were 16% and -3%, respectively. For the same compound, the outcome in assay [5], in assay [6], in assay [7] and in assay [8] was inactive.

In the case of `Cc1ccc(NC(=O)c2cc([N+](=O)[O-])ccc2NCc2cccnc2)cc1Cl`, the growth inhibition in assay [1] was 58% (active); in assay [4] it was 86% (active). Moreover, the inhibition (usually the relative decrease from the control value, in per cent) in assay [2] is 9%; in assay [3], -5%. In addition, the outcome in assay [5], in assay [6], in assay [7] and in assay [8] was inactive.

Regarding `O=c1cc(NC[C@H]2CCC[C@@H]2NCc2cc(Br)cc(Br)c2)[nH]c2ccccc12`, the growth inhibition in assay [1] was 45%; in assay [4], 101% (active). The inhibition in assay [2] is 21%; in assay [3] it was 2%. Moreover, the result in assay [5], in assay [6], in assay [7] and in assay [8] was inactive.

Take `Cc1ncccc1C(=O)Nc1cccc(-c2cccc(-c3nc4ccc(C(F)(F)F)cc4[nH]3)c2)c1`: the growth inhibition is 30% in assay [1] and 96% (active) in assay [4]. In addition, the inhibition is 34% in assay [2] and 1% in assay [3]. Besides, the outcome in assay [5], in assay [6], in assay [7] and in assay [8] was inactive.

Consider `CC(C)c1ccc(NC(=O)c2ccc(C(=O)NC3CCN(CC4CCCCC4)CC3)cc2)cc1`, for which the values for the growth inhibition in assay [1] and in assay [4] were 5% and 98% (active), respectively. In addition, the inhibition in assay [2] is 34%; in assay [3], -2%. Besides, the result in assay [5], in assay [6], in assay [7] and in assay [8] was inactive.

Consider `O=C(Nc1cccc(CN2CCCN(Cc3ccsc3)CC2)c1)c1ccc(Cl)c(Cl)c1`, for which the growth inhibition in assay [1] was 20%; in assay [4], 98% (active). Besides, the inhibition in assay [2] is 36%; in assay [3] it was 4%. In addition, the result in assay [5], in assay [6], in assay [7] and in assay [8] was inactive.

In the case of `COc1ccc2nccc([C@@H](O)CN3CCC(NC(=O)c4ccc(-c5ccccc5)s4)CC3)c2c1`, the figures for the growth inhibition in assay [1] and in assay [4] were 81% (active) and 100% (active), respectively. Also, the inhibition in assay [2] is 10%; in assay [3] it was -6%. The result in assay [5], in assay [6], in assay [7] and in assay [8] was inactive.

`CCOc1ccc(OCC)c(N2CCN(CCCCNC(=O)c3ccc(NC(=O)c4ccc(Cl)cc4)cc3)CC2)c1`: the figures for the growth inhibition in assay [1] and in assay [4] were 40% and 97% (active), respectively. In addition, the inhibition in assay [2] was 13%; in assay [3] it was 1%. The outcome in assay [5], in assay [6], in assay [7] and in assay [8] was inactive.

As to `OCCNc1nc(Nc2ccc(F)cc2)nc2ccccc12`, the growth inhibition in assay [1] was 73% (active); in assay [4] it was 94% (active). Further, the values for the inhibition in assay [2] and in assay [3] were 10% and 3%, respectively. Besides, the result in assay [5], in assay [6], in assay [7] and in assay [8] was inactive.

With `Oc1cc(Nc2ccnc3ccc(I)cc23)c(F)cc1Cl`, the growth inhibition in assay [1] was 13%; in assay [4], 95% (active). Besides, the inhibition in assay [2] is 20%; in assay [3] it was 0%. Further, the outcome in assay [5], in assay [6], in assay [7] and in assay [8] was inactive.

Consider `O=[N+]([O-])c1cccc(C=NNc2ccnc3ccc(C(F)(F)F)cc23)c1`, for which the growth inhibition in assay [1] is 35%; in assay [4] it was 96% (active). The inhibition in assay [2] was -6%; in assay [3], -2%. In addition, the outcome in assay [5], in assay [6], in assay [7] and in assay [8] was inactive.

Regarding `Fc1ccccc1C=NNc1ccnc2ccccc12`, the growth inhibition was 26% in assay [1] and 94% (active) in assay [4]. Besides, the inhibition is 8% in assay [2] and 0% in assay [3]. Also, the outcome in assay [5], in assay [6], in assay [7] and in assay [8] was inactive.

`COc1ccc([N+](=O)[O-])cc1N(Cc1ccccc1-c1ccccc1)S(=O)(=O)c1ccc(C(F)(F)F)cc1[N+](=O)[O-]`: the growth inhibition in assay [1] was 92% (active); in assay [4] it was 88% (active). Moreover, the figures for the inhibition in assay [2] and in assay [3] were 2% and -6%, respectively. Also, the result in assay [5], in assay [6], in assay [7] and in assay [8] was inactive.

`O=C(Nc1ccccc1Cc1ccccc1)c1ccccc1C(F)(F)F`: the growth inhibition in assay [1] is 85% (active); in assay [4], 99% (active). Further, the inhibition was 0% in assay [2] and 3% in assay [3]. For the same compound, the result in assay [5], in assay [6], in assay [7] and in assay [8] was inactive.

Regarding `CCCc1nc2c(N3CCCN(C(=O)NC4CCCCC4)CC3)cccc2n1Cc1ccccn1`, the results for the growth inhibition in assay [1] and in assay [4] were 10% and 89% (active), respectively. For the same compound, the figures for the inhibition in assay [2] and in assay [3] were 10% and 5%, respectively. The outcome in assay [5], in assay [6], in assay [7] and in assay [8] was inactive.

For `OCCN1CCN(Cc2ccc(-c3ccc(-c4nc5ccc(F)cc5[nH]4)cc3)cc2)CC1`, the growth inhibition is 99% (active) in assay [1] and 101% (active) in assay [4]. For the same compound, the inhibition in assay [2] was 33%; in assay [3], -5%. Besides, the result in assay [5], in assay [6], in assay [7] and in assay [8] was inactive.

As to `CC(N)(Cc1ccc(O)cc1)c1nn[nH]n1` (stereo not given), the growth inhibition in assay [1] was 2%; in assay [4], 93% (active). The inhibition was 7% in assay [2] and 4% in assay [3]. Moreover, the result in assay [5], in assay [6], in assay [7] and in assay [8] was inactive.

Consider `CC(C)n1c(C2CCN(CC3CCN(C(=O)/C=C/c4ccc(Cl)c(Cl)c4)CC3)CC2)nc2ccccc21`, for which the growth inhibition was 7% in assay [1] and 94% (active) in assay [4]. In addition, the inhibition in assay [2] is 36%; in assay [3] it was 2%. For the same compound, the result in assay [5], in assay [6], in assay [7] and in assay [8] was inactive.

In the case of `CC(C)c1ccc(CN2CCC(CNC(=O)c3cc(-c4ccc(N(C)C)cc4)cs3)C2)cc1` (stereo not given), the growth inhibition in assay [1] was 32%; in assay [4] it was 83% (active). For the same compound, the inhibition was 36% in assay [2] and 5% in assay [3]. The outcome in assay [5], in assay [6], in assay [7] and in assay [8] was inactive.

The values above are taken from PubChem BioAssay.
